From PubChem BioAssay
In the library only some 3.5% were active in any assay of this set; here they are far more common.
UGM FP inh = M. tuberculosis UGM enzyme inhibitors, primary screen, biochemical, fluorescence polarization, single point | UDP-galactopyranose mutase (Mycobacterium tuberculosis (strain ATCC 25618 / H37Rv)), … | purified UGM, fluorescence polarization probe displacement | inhibition, % at 10 µM | actives 0.06% (n = 320,000); in the data active = inhibition above about 10%, passing the limit was not always enough
FadD28 FP inh = inhibitors of FadD28 bisubstrate probe binding, primary screen, biochemical, fluorescence polarization, single point; inhibition, % at 12.5 µM; actives 0.22% (n = 360,000); AID 588549, 2011; Mycobacterium tuberculosis FadD28 fatty-acid-AMP ligase; in the data active = inhibition above about 8.5%, passing the limit was not always enough
GDH-TPI counter = GDH-TPI coupling enzyme inhibitors, primary screen, artefact control for M. tuberculosis FBA inhibitor project, biochemical, absorbance, full deck; GDH-TPI coupled enzyme counterscreen, NADH absorbance; inhibition, % at 4.8 µM; actives 1.2% (n = 360,000); in the data active = inhibition above about 30%;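 also: 0% = DMSO wells and 100% = wells lacking the enzyme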
Mtb hypoxia rep = PubChem AID 1159583; M. tuberculosis hypoxia-regulated fluorescent reporter, fluorescence; fluorescence inhibition, % (test concentration not listed); actives 0.1% (n = 300,000); in the data active = fluorescence inhibition mostly above about 23%, no sharp cut-off; inactive = mostly below about 17%
FBA Mtb inh = Mtb FBA enzyme inhibitors, primary screen, biochemical, fluorescence, strain H37Rv | inhibition, % at 1 µM | Fructose-bisphosphate aldolase (Mycobacterium tuberculosis (strain ATCC 25618 / H37Rv)), … | purified M. tuberculosis FBA, fluorescence read-out | actives 2.3% (n = 360,000) | AID 588726, 2011; in the data active = inhibition above about 27%;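 also: 0% = vehicle and 100% = reference inhibitor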
Rv3671c inh = Rv3671c serine protease inhibitors, primary screen, biochemical, fluorescence polarization, M. tuberculosis H37Rv; P9WHR9; inhibition, % at 5.96 µM; actives 0.048% (n = 320,000); AID 2606, 2010; in the data active = inhibition above about 38%;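 also: extracellular domain of Rv3671c used as enzyme; 0% = enzyme with DMSO and 100% = no enzyme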
Target sequence (P9WHR9 whole entry, looked up, the tested form may be a part): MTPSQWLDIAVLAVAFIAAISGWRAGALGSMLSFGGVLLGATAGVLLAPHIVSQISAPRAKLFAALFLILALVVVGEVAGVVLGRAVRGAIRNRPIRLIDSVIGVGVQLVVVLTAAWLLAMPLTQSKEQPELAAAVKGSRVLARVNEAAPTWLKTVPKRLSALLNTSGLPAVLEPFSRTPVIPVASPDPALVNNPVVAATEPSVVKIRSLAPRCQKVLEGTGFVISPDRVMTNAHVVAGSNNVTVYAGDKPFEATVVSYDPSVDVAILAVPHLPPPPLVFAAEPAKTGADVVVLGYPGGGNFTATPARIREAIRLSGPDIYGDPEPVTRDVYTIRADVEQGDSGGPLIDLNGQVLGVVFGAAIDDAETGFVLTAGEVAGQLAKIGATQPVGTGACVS
The depositor's hits bear a star; · = not tested or not shown; + = active, no number; ! = repeats disagree.

SMILES	UGM FP inh	FadD28 FP inh	GDH-TPI counter	Mtb hypoxia rep	FBA Mtb inh	Rv3671c inh
CCOC(=O)C=c1sc(=Cc2ccc(C(F)(F)F)cc2)c(=O)n1CC(=O)NCc1ccco1	·	·	·	17.6	·	·
Cc1[nH]c2ccccc2c1/C=N/NC(=O)c1cc(C(C)C)[nH]n1	-0.4	-0.4	47.3*	·	1.9	5.6
Cc1ccsc1/C=C1/SC(N2CCOCC2)=NC1=O	·	·	·	48.3*	·	-16.6
CN1CCSc2ccc(C(=O)Nc3cc(F)ccc3F)cc21	-0.3	-3.0	16.9	9.4	14.2	-1.7
CCCCCCC=Cc1ccc(C2C3C=CCC(C)C3C(=O)N2Cc2ccccc2)c(F)c1 (stereo not given)	·	·	·	16.4	·	·
Cc1ccc(S(=O)(=O)N2C(c3cccs3)CC=C(C(=O)O)C2c2ccc(F)cc2)cc1 (stereo not given)	·	·	·	6.6	·	·
Cc1cccc(Nc2c([N+](=O)[O-])c(=O)oc3ccccc23)c1	-0.5	-2.6	31.7*	-3.8	-4.1	1.7
Cc1cc(C(=O)N/N=C/C=C/c2ccc([N+](=O)[O-])cc2)n[nH]1	0.8	-1.3	41.4*	·	0.5	5.6
Cc1ccccc1-c1nnc(-c2ccccc2)o1	-6.3	-4.0	-1.9	·	3.0	-1.9
CC(CC1CC(COCC(C)C)OC1=O)=NNc1nc(-c2ccccc2)cs1 (stereo not given)	·	·	·	6.2	·	·
COC(=O)[C@]1(C)NC(c2ccc(-c3ccc(Cl)c(Cl)c3)c(OC)c2)C2C(=O)N(C)C(=O)C21 (stereo not given in full)	·	·	·	8.5	·	·
CCOC(=O)N1CCC(NC(=S)Nc2ccc3nc(N4CCN(C)CC4)cc(C)c3c2)CC1	1.7	-3.6	11.2	-4.7	8.8	9.8
CC1(C)OC(=O)C(=CNc2cccc(O)c2)C(=O)O1	1.9	-3.2	35.2*	18.5	-1.0	-5.4
Cc1ccc(-c2nc3ncccc3o2)cc1NC(=O)c1ccco1	-0.5	-4.8	3.0	·	-1.5	5.4
C=CCc1cccc(C=NNC(=O)CNc2ccccc2)c1O	·	·	·	12.4	·	·
Cn1ccnc1C(O)c1ccccc1 (stereo not given)	-1.2	-2.3	-4.1	0.1	-2.1	0.8
CC(=NNC(=O)CSCc1cccc(Br)c1)c1ccc([N+](=O)[O-])cc1	·	·	·	12.1	·	·
O=C(O)c1cc(Br)ccc1NN=C1CCCCC1	·	12.3*	17.9	5.8	2.2	8.5
CCOc1cccc(/C=C/c2cc(C(=O)O)c3ccccc3n2)c1OC	3.5	0.1	48.1*	1.0	-7.5	-3.2
COc1ccc(C)c2sc(N(CCN(C)C)C(=O)/C=C/c3cccs3)nc12	0.7	-2.6	30.8*	·	-0.2	-6.8
COc1ccc(C=NNC(=O)C2C(=O)NCC2c2ccccc2)c(OC)c1 (stereo not given)	·	·	·	18.3	·	·
O=C1CSC(=S)N1N=Cc1ccc(O)c(O)c1O	·	·	·	6.6	·	·
COc1ccc(/C=N/N=C2/NC(=O)C(CC(=O)O)S2)cc1OCc1ccccc1Cl (stereo not given)	1.6	-1.3	45.8*	·	-1.3	-0.9
COC(=O)c1ccc(C(=O)OC)c(NC(=S)N2CCN(c3ccccc3)CC2)c1	-2.0	-1.3	15.9	-16.1	29.5*	7.4
O=C(NN=Cc1ccc([N+](=O)[O-])o1)C(O)c1ccccc1 (stereo not given)	·	·	·	24.4*	·	·
SMILES	UGM FP inh	FadD28 FP inh	GDH-TPI counter	Mtb hypoxia rep	FBA Mtb inh	Rv3671c inh
COC(CC1OC1C(O)C(C)OCc1ccccc1)OC (stereo not given)	·	·	·	4.2	·	·
OCCN(CCO)c1ccc(C(c2ccccc2Cl)c2ccc(N(CCO)CCO)cc2Cl)c(Cl)c1	·	3.3	15.0	6.6	-1.5	18.9
COc1cccc(-c2cc(-c3cccnc3)c(C#N)c(N)n2)c1	-2.5	-1.1	31.6*	2.6	+	-6.2
O=C1CCC/C1=C/Nc1cccc(F)c1	2.7	-0.3	34.6*	-5.9	-1.0	3.7
O=[N+]([O-])c1cc(/C=N\Nc2nc(-c3ccccc3)cs2)ccc1O	-2.8	3.1	33.8*	·	-3.3	5.4
CC(=NNC(=S)NC1CCCCC1)c1ccc(C)o1	·	·	·	13.5	·	·
CCOC(=O)CN(c1ccccc1)S(=O)(=O)c1ccc(F)cc1	1.0	-3.3	-0.6	2.3	-1.0	-5.6
